Results filed as inconclusive are left out. A call without a number means that no potency is given here. Active and inactive are the calls of the source. Calls follow the shape of the dose curve; as a rule, active = well fitted cell-killing curve with a large enough effect in the repeat runs; inconclusive = weak or mixed curves, or effect the other way; inactive = flat fitted curve, though single readings scatter.
Assay: qHTS assay to identify small molecule antagonists of the estrogen receptor alpha (ER-alpha) signaling pathway using the BG1 cell line in the presence of 0.1 nM 17-beta-estradiol - cell viability counter screen (AID 1259241); also: nearly all actives have a fitted effect of over 40% in size
Conditions: VM7Luc4E2 (BG1) viability, CellTiter-Fluor protease, 22 h, 0.1 nM estradiol agonist added; series mostly up to 92.4 µM
In short: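 VM7Luc4E2, 4,000 cells/well, phenol red-free medium + 10% charcoal-stripped FBS; 24 hr plating; cpd + 0.1 nM E2 final, 22 hr 37C/5% CO2; CellTiter-Fluor 30 min, fluorescence.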
Potency is read from the fitted curve at half-maximal effect.

SMILES	Potency
CC1=C(/C=C/C(C)=C/C=C/C(C)=C/CO)C(C)(C)CCC1	inactive
COC(=O)c1ccccc1O	inactive
Oc1ccc2ccccc2c1N=Nc1ccccc1	30.6 µM (active)
C[C@@H](O)[C@H]1C(=O)N2C(C(=O)O)=C(S[C@@H]3CN[C@H](C(=O)N(C)C)C3)[C@H](C)[C@H]12	inactive
C=C1CC[C@H](O)CC1=C/C=C1\CCC[C@]2(C)[C@@H]([C@H](C)/C=C/[C@H](C)C(C)C)CC[C@@H]12	inactive
CCc1ccc(O)cc1	inactive
OCC#CCO	inactive
CN(C)c1cccc(O)c1	inactive
COCC(=O)O	inactive
CC1=CC[C@H]2C[C@@H]1C2(C)C	inactive
CC(C)(C)C1CCC(O)CC1 (stereo unspecified)	inactive
CC#C[C@]1(O)CC[C@H]2[C@@H]3CCC4=CC(=O)CCC4=C3[C@@H](c3ccc(N(C)C)cc3)C[C@@]21C	inactive
S=c1nc[nH]c2nc[nH]c12	inactive
O=C(Cl)c1c(Cl)c(Cl)c(C(=O)Cl)c(Cl)c1Cl	inactive
Nc1nc2ncc(CNc3ccc(C(=O)N[C@@H](CCC(=O)O)C(=O)O)cc3)nc2c(=O)[nH]1	inactive
CC1Cc2ccccc2N1NC(=O)c1ccc(Cl)c(S(N)(=O)=O)c1 (stereo unspecified)	inactive
C=C(C)C(=O)OCC(CC)(COC(=O)C(=C)C)COC(=O)C(=C)C	inactive
CCCCCCCCCCCCOCC1CO1 (stereo unspecified)	inactive
CC(C)n1c(/C=C/[C@@H](O)C[C@@H](O)CC(=O)O)c(-c2ccc(F)cc2)c2ccccc21	inactive
NC(=O)NNc1ccccc1	inactive
O=C(Oc1ccccc1)c1ccc(O)cc1	inactive
